For 36 compounds, cytotoxicity call results are on record in the antibiotic and cytotoxicity screens of Wong et al. (2023).

SMILES strings stand for the structures. The whole screen tested about 39,000 compounds, of which about 3,300 (8.5%) were called active. Shown is part of a subset that was picked to be rich in actives.

In the test the test system is HepG2. In words: cytotoxicity call (relative viability < 0.9). To be noted: 10 µM.
For the compound `CO[C@@H]1CN(C)C(=O)c2cc(NC(=O)NC(C)C)ccc2OC[C@H](C)N(Cc2ccc(-c3ccccn3)cc2)C[C@H]1C`, the cytotoxicity call is “inactive”.
Then `C[C@H](CO)N1C[C@H](C)[C@@H](CN(C)S(=O)(=O)c2cccs2)Oc2ccc(NS(=O)(=O)c3cn(C)cn3)cc2CC1=O`, with “inactive”.
Take `Cc1noc(C)c1NC(=O)Nc1cccc2c1O[C@@H](CN(C)S(C)(=O)=O)[C@H](C)CN([C@H](C)CO)C2=O`: the cytotoxicity call was “inactive”.
Turning to `C[C@H]1CCCCO[C@@H](CN(C)C(=O)Nc2ccc3c(c2)OCO3)[C@@H](C)CN([C@@H](C)CO)C(=O)c2cc(NC(=O)C3CCCCC3)ccc2O1`, the cytotoxicity call was “inactive”.
Next, `COc1ccc(CCN2C(=O)[C@@]3(c4ccc([N+](=O)[O-])cc4)CC(=O)N(C4CCCCC4)[C@@H]3c3ccc(CO)cc32)cc1`: “inactive”.
For `C[C@@H]1CCCCO[C@@H](CN(C)C(=O)Nc2ccc3c(c2)OCO3)[C@H](C)CN([C@H](C)CO)C(=O)c2cc(NC(=O)c3ccccc3)ccc2O1`, the cytotoxicity call is “inactive”.
Take `CO[C@H]1CN(C)C(=O)c2cc(NS(=O)(=O)c3ccccc3)ccc2OC[C@H](C)N(C(=O)NC(C)C)C[C@@H]1C`: the cytotoxicity call was “inactive”.
Then `Cc1noc(C)c1NC(=O)Nc1ccc2c(c1)CC(=O)N([C@H](C)CO)C[C@@H](C)[C@H](CN(C)Cc1ccc(C(F)(F)F)cc1)O2`, with “inactive”; and `COc1cc(OC)c([C@@H]2c3c(n(C)c(=O)n(C)c3=O)N=C3COC(=O)C32)cc1OC` (some centres undefined), with “inactive”; and `C[C@@H]1CN([C@H](C)CO)C(=O)c2cccc(NC(=O)c3nc4ccccc4s3)c2O[C@H]1CN(C)C(=O)Nc1ccc(C(F)(F)F)cc1`, with “inactive”.
Then `Cc1[nH]c(=O)[nH]c(=O)c1S(=O)(=O)N1CCC(C(=O)NCCC(C)C)CC1`, with “inactive”.
As to `C[C@@H]1[C@@H]([Si](C)(C)F)[C@H](CC(=O)N(CCO)Cc2ccccc2)O[C@@]12C(=O)N(c1ccccc1)c1ccccc12`, the cytotoxicity call was “active”.
Then `NC(=O)N1Cc2nccn2C[C@H](Cn2cncn2)C1`, with “inactive”.
Then `C[C@H]1CN([C@@H](C)CO)C(=O)c2ccccc2-c2ccccc2CO[C@H]1CN(C)C(=O)c1cc(Cl)cc(Cl)c1`, with “inactive”; and `COc1ccc(S(=O)(=O)Nc2ccc3c(c2)[C@@H]2C[C@H](CC(=O)NCC4CC4)O[C@H](CO)[C@@H]2O3)cc1`, with “inactive”; and `COc1ccc(CN(C)C[C@H]2OCCCC[C@@H](C)Oc3ccc(NC(=O)C4CCCCC4)cc3C(=O)N([C@@H](C)CO)C[C@@H]2C)cc1`, with “inactive”.
For `CNC(=O)CN1CCO[C@H]2CN(C(=O)C(C)C)C[C@@H]21`, the cytotoxicity call is “inactive”.
In the case of `C[C@H](CO)N1C[C@H](C)[C@H](CN(C)C(=O)Cc2ccccn2)Oc2cc(C#Cc3ccccc3)ccc2S1(=O)=O`, the cytotoxicity call is “inactive”.
Then `Cn1cnc(S(=O)(=O)N2C[C@@H](O)COC[C@@H]3O[C@H](CC(=O)NCc4cc(F)cc(F)c4)CC[C@H]32)c1`, with “inactive”; and `C[C@H](CO)N1C[C@H](C)[C@@H](CN(C)C(=O)CCC(F)(F)F)OCc2ccccc2-c2c(n(C)c3ccccc23)C1=O`, with “inactive”.
Turning to `C[C@H]1CN([C@@H](C)CO)C(=O)Cc2cc(NC(=O)Nc3ccc(C(F)(F)F)cc3)ccc2O[C@@H]1CN(C)Cc1ccc(C(=O)Nc2ccccc2N)cc1`, the cytotoxicity call is “inactive”.
Regarding `C[C@@H]1CCCCO[C@@H](CN(C)CC2CCCCC2)[C@H](C)CN([C@@H](C)CO)C(=O)c2cc(NS(=O)(=O)c3ccc(F)cc3)ccc2O1`, the cytotoxicity call is “active”.
Next, `COc1ccc(S(=O)(=O)Nc2ccc3c(c2)C(=O)N([C@@H](C)CO)C[C@@H](C)[C@@H](CN(C)CC2CCCCC2)OCCCC[C@@H](C)O3)cc1`: “active”; `C[C@H](CO)N1C[C@H](C)[C@H](CN(C)C(=O)Nc2ccc(C(F)(F)F)cc2)OCc2cnnn2CCCC1=O`: “active”; `C[C@@H]1CN([C@@H](C)CO)C(=O)c2cc(NS(=O)(=O)c3ccc(Cl)cc3)ccc2O[C@@H](C)CCCCO[C@@H]1CN(C)C(=O)Nc1ccc(C(F)(F)F)cc1`: “inactive”.
Regarding `CC(C)=CCc1c(O)cc2oc(C)cc(=O)c2c1O`, the cytotoxicity call was “inactive”.
Consider `C[C@H]1CCCCO[C@@H](CN(C)Cc2ccc3c(c2)OCO3)[C@@H](C)CN([C@@H](C)CO)C(=O)c2cc(NC(=O)Nc3ccc(F)cc3)ccc2O1`, for which the cytotoxicity call was “inactive”.
Consider `C[C@@H]1CCCCO[C@H](CN(C)C)[C@H](C)CN([C@H](C)CO)C(=O)c2cc(NC(=O)Nc3cccc4ccccc34)ccc2O1`, for which the cytotoxicity call is “inactive”.
Then `Nc1ncnc2c1ncn2[C@@H]1C=C[C@H](CO)O1`, with “inactive”; and `C[C@@H]1CN([C@@H](C)CO)C(=O)c2cccc(NC(=O)Nc3ccc(C(F)(F)F)cc3)c2O[C@H]1CN(C)Cc1ccc(C(=O)Nc2ccccc2N)cc1`, with “active”.
Next, `COc1cccc(-c2ccc3c(c2)O[C@@H](CN(C)C(=O)C2CC2)[C@@H](C)CN([C@@H](C)CO)S3(=O)=O)c1`: “inactive”; `C[C@H]1CN([C@@H](C)CO)C(=O)c2cc(NC(=O)Cc3cn(C)c4ccccc34)ccc2O[C@@H]1CN(C)Cc1ccc(-c2ccccc2)cc1`: “active”; `C[C@@H]1CN([C@@H](C)CO)C(=O)c2cc(NC(=O)CCCCCC(=O)Nc3ccccc3N)ccc2O[C@@H]1CN(C)S(C)(=O)=O`: “inactive”.
Next, `Cc1ccc(S(=O)(=O)Nc2ccc3c(c2)C(=O)N([C@@H](C)CO)C[C@@H](C)[C@@H](CN(C)Cc2ccc(Oc4ccccc4)cc2)O3)cc1`: “active”; `C[C@@H]1CN([C@@H](C)CO)C(=O)Cc2cc(NC(=O)Nc3ccccc3)ccc2O[C@H]1CN(C)C(=O)Nc1ccc(C(F)(F)F)cc1`: “inactive”; `C=CCC[C@@H](Cc1ccc(F)cc1)C(=O)OC[C@@H](Cc1ccccc1)NC(=O)[C@H](CC=C)CC(=O)N(CCO)Cc1ccccc1`: “inactive”.
